# Test results as given in the supplement of paper PMC6555819.
# Experiments:
# Test in all cases: PBM binding z-score (relative to random genomic background probes); higher = stronger binding; sequences stand for … in GC…GCGATTGACAGCGTAGAATGAAGG
# [1] = system: FXR:RXRa (NR concentration 270 nM, RXRa partner concentration 90 nM)
# Method in brief: (§1)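 Ligand-free nuclear receptor dimers were bound for 1 h to custom Agilent 4×180K protein-binding microarrays. Detection used antibodies against each partner (one per run). Binding z-scores rest on regression-normalized fluorescence, with random background probes as the reference.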
# [2] = system: LXRa:RXRa (NR concentration 270 nM, RXRa partner concentration 90 nM)
# Method in brief: as §1
# [3] = system: LXRa homodimer (NR concentration 270 nM)
# Method in brief: as §1
# [4] = system: LXRb:RXRa (NR concentration 270 nM, RXRa partner concentration 90 nM)
# Method in brief: as §1
# [5] = system: LXRb homodimer (NR concentration 270 nM)
# Method in brief: as §1
# [6] = system: PPARa:RXRa (NR concentration 270 nM, RXRa partner concentration 90 nM)
# Method in brief: as §1
# [7] = system: PPARg:RXRa (NR concentration 180 nM, RXRa partner concentration 90 nM)
# Method in brief: as §1
# [8] = system: PPARg:RXRa 270nM:90nM, anti-RXR (NR concentration 270 nM, RXRa partner concentration 90 nM)
# Method in brief: as §1
# [9] = system: PPARg:RXRa 30nM:10nM, anti-RXR (NR concentration 30 nM, RXRa partner concentration 10 nM)
# Method in brief: as §1
# [10] = system: PPARg:RXRa 90nM:30nM, anti-RXR (NR concentration 90 nM, RXRa partner concentration 30 nM)
# Method in brief: as §1
# [11] = system: PPARg:RXRa DBDmut IVT, anti-RXR (DBD mutation: RXRa K156A/R161A, NR concentration 270 nM, RXRa partner concentration 90 nM)
# Method in brief: as §1
# [12] = system: PPARg:RXRa IVT, anti-PPARg (NR concentration 270 nM, RXRa partner concentration 90 nM)
# Method in brief: as §1
# [13] = system: PPARg DBDmut:RXRa IVT, anti-PPARg (DBD mutation: PPARg1 K132A/R137A, NR concentration 270 nM, RXRa partner concentration 90 nM)
# Method in brief: as §1
# [14] = system: PPARg DBDmut IVT, anti-PPARg (DBD mutation: PPARg1 K132A/R137A, NR concentration 270 nM)
# Method in brief: as §1
# [15] = system: PPARg homodimer (NR concentration 180 nM)
# Method in brief: as §1
# [16] = system: PXR:RXRa (NR concentration 270 nM, RXRa partner concentration 90 nM)
# Method in brief: as §1
# [17] = system: PXR homodimer (NR concentration 270 nM)
# Method in brief: as §1
# [18] = system: RARa:RXR (NR concentration 270 nM, RXRa partner concentration 90 nM)
# Method in brief: as §1
# [19] = system: RARa homodimer (NR concentration 270 nM)
# Method in brief: as §1
# [20] = system: RARb:RXRa (NR concentration 270 nM, RXRa partner concentration 90 nM)
# Method in brief: as §1
Sequence,PBM binding z-score [1],PBM binding z-score [2],PBM binding z-score [3],PBM binding z-score [4],PBM binding z-score [5],PBM binding z-score [6],PBM binding z-score [7],PBM binding z-score [8],PBM binding z-score [9],PBM binding z-score [10],PBM binding z-score [11],PBM binding z-score [12],PBM binding z-score [13],PBM binding z-score [14],PBM binding z-score [15],PBM binding z-score [16],PBM binding z-score [17],PBM binding z-score [18],PBM binding z-score [19],PBM binding z-score [20]
TCCAGTAGGTTAGTCGGGGCATTCAGCCAACATA,0.407,0.471,0.422,0.794,-0.477,1.38,0.45,2.08,2.7,2.41,3.62,3.02,-0.197,-0.452,0.925,0.439,0.18,0.346,0.0406,0.79
TGAATGAGGTTAAACATCAGGGAACGTGGCGTCG,3.51,2.57,-0.0319,1.69,-0.0141,3.88,2.33,2.74,1.06,1.93,2.85,2.57,1.51,0.325,0.272,1.7,-0.296,2.29,0.112,2.13
TCGAGTAGGTTACGAATGGGGCATTCAGCTTTCT,0.143,0.677,-0.52,0.42,-0.693,0.834,0.32,0.972,0.971,0.914,3.5,2.62,-0.724,-1.15,-0.342,-0.00987,-0.855,0.446,-0.789,0.855
ACTTACGGGTCAACGAGGTTATAGGACGCGTATA,5.95,5.07,0.89,4.43,0.538,5.78,5.7,5.53,2.04,4.25,3.03,4.18,1.47,0.791,2,5.08,2.36,5,1.18,4.41
ATACCAAGGTGATCGTGAGGTCGTTTATACTAAC,1.68,1.66,1.35,1.74,0.0373,1.69,0.492,0.454,-0.0827,0.159,0.676,1.12,0.496,0.607,0.889,3.27,2.05,2.19,0.982,1.51
TCGAGTAGATTAGTCGGGGCATTCAGCCAACATA,-0.148,-0.282,-0.477,0.225,-1.13,-0.142,-0.45,0.0888,0.947,0.374,0.609,-0.356,-0.764,-0.113,-0.53,-0.262,-0.468,-0.389,-0.665,-0.416
CCTTACGGGTCACTCCAGATTATAGCATCGGAGT,4.83,4.8,-0.0778,2.91,0.399,4.41,3.39,3.43,0.931,2.35,2.52,3.47,0.108,0.192,1.74,2.59,0.423,2.96,0.564,3.75
